Some test systems named below: RPMI-8226 leukemia; OVCAR-8 ovarian; OVCAR-5 ovarian; OVCAR-4 ovarian; SK-OV-3 ovarian; IGROV1 ovarian; OVCAR-3 ovarian; HS 578T breast; NCI/ADR-RES ovarian; T-47D breast.
What all share (test): NCI-60 one-dose screen, 48 h (100 = growth as untreated, 0 = no growth, -100 = all killed)
Settings in all cases: 10 µM unless noted

The panel holds about 83,000 compounds, 20% with a hit somewhere; the sample as a whole holds those more often.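 Step 1: grow cells in 96-well plates. Step 2: add test compound at a single concentration. Step 3: incubate 48 h. Step 4: record percent growth.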 Values without a mark were called inactive. Activity calls are given as the source filed them. The calls were made as follows: active = growth percent below 10; inactive = the rest.

Take `OCCNc1nc(NCCO)nc(Nc2ccc(C3=NN(c4ccc(Cl)cc4)C(c4ccc(Cl)cc4)C3)cc2)n1` (stereo not given): the growth with RPMI-8226 leukemia is 27.7%; in the assay with OVCAR-8 ovarian, 65.3%; in the assay with OVCAR-5 ovarian it was 110%; with OVCAR-4 ovarian, 65.6%; with SK-OV-3 ovarian, 84.1%; with IGROV1 ovarian it was 78.9%. Besides, the growth with OVCAR-3 ovarian is 40.7%; with HS 578T breast it was 62%; in the assay with NCI/ADR-RES ovarian, 73.8%; with T-47D breast, 55.8%.
`O=C(Nc1nccs1)c1noc2ccccc12`: the growth in the assay on RPMI-8226 leukemia is 90.4%; in the assay on OVCAR-8 ovarian, 94.7%; with OVCAR-5 ovarian, 103%; in the assay on OVCAR-4 ovarian, 88.4%; in the assay with SK-OV-3 ovarian it was 92.2%; in the assay with IGROV1 ovarian, 84.1%. Moreover, the growth was 110% with OVCAR-3 ovarian, 97% in the assay with HS 578T breast, 106% in the assay with NCI/ADR-RES ovarian and 57.5% in the assay with T-47D breast.
With `COc1ccc(-c2[nH]c3ccc(OC)cc3c2C=C(C#N)C#N)cc1`, the growth in the assay on RPMI-8226 leukemia was -11.5% (active); with OVCAR-8 ovarian, 57.3%; in the assay with OVCAR-5 ovarian, 55.8%; in the assay on OVCAR-4 ovarian it was 39.5%; with SK-OV-3 ovarian, 41.7%; in the assay with IGROV1 ovarian, 39.1%. Besides, the growth is -14.1% (active) in the assay on OVCAR-3 ovarian, 52.4% in the assay with HS 578T breast, 1.87% (active) in the assay with NCI/ADR-RES ovarian and 33.8% in the assay with T-47D breast.
Take `COc1cc(/C=C/C(=O)c2cccs2)ccc1OCc1ccc(Cl)nc1`: the growth with RPMI-8226 leukemia is 17.5%; in the assay on OVCAR-8 ovarian, 80.2%; with OVCAR-5 ovarian, 88.9%; in the assay on OVCAR-4 ovarian, 101%; in the assay on SK-OV-3 ovarian, 105%; with IGROV1 ovarian, 76.8%. For the same molecule, the growth in the assay with OVCAR-3 ovarian is 67.9%; in the assay on HS 578T breast it was 104%; in the assay on NCI/ADR-RES ovarian, 69.6%; with T-47D breast it was 77.1%.
Turning to `COc1ccc(-c2cc(-c3nnc(SCC(=O)Nc4ccc(/C(C)=N\O)cc4)o3)c3ccccc3n2)cc1`, the growth was 99% with RPMI-8226 leukemia; 105% with OVCAR-8 ovarian; 113% in the assay on OVCAR-5 ovarian; 103% with OVCAR-4 ovarian; 111% with SK-OV-3 ovarian; 112% in the assay on IGROV1 ovarian. For the same molecule, the growth was 98% in the assay with OVCAR-3 ovarian, 99.9% with HS 578T breast, 102% in the assay with NCI/ADR-RES ovarian and 102% with T-47D breast.
As for `NC(N)=NC(N)=Nc1cc2ccccc2c2ccccc12`, the growth is -15.4% (active) in the assay with RPMI-8226 leukemia; 45% in the assay on OVCAR-8 ovarian; 57.3% in the assay on OVCAR-5 ovarian; 45.8% in the assay with OVCAR-4 ovarian; 59.8% in the assay with SK-OV-3 ovarian; 17.2% with IGROV1 ovarian. The growth in the assay with OVCAR-3 ovarian was 63.2%; in the assay with HS 578T breast it was 46.5%; with NCI/ADR-RES ovarian, 80.4%; in the assay on T-47D breast, 30.2%.
Take `Cc1cccc(NC(=O)c2sc3nc4c(cc3c2N)CN(Cc2ccccc2)CC4)c1C`: the growth in the assay with RPMI-8226 leukemia was 26.8%; in the assay on OVCAR-8 ovarian it was 34.3%; in the assay with OVCAR-5 ovarian, 57.4%; with OVCAR-4 ovarian, 61.7%; with SK-OV-3 ovarian it was 42.2%; in the assay on IGROV1 ovarian it was 48.5%. For the same molecule, the growth is -21.3% (active) in the assay on OVCAR-3 ovarian, 30.8% with HS 578T breast, 20.2% in the assay on NCI/ADR-RES ovarian and 53% in the assay with T-47D breast.
For `Cc1nccc2c3ccc(OCc4cn(-c5ccccc5)nn4)cc3n(CCCc3ccccc3)c12`, the growth with RPMI-8226 leukemia is 31.6%; in the assay with OVCAR-8 ovarian, 55.6%; in the assay on OVCAR-5 ovarian it was 91.2%; in the assay with OVCAR-4 ovarian, 71.2%; in the assay with SK-OV-3 ovarian it was 69.7%; with IGROV1 ovarian, 89.1%. The growth with OVCAR-3 ovarian is 68.6%; with HS 578T breast, 65.5%; in the assay on NCI/ADR-RES ovarian, 70.4%; in the assay on T-47D breast, 78.4%.
Regarding `COC(=O)c1ccc(NC(=O)CSc2nc(-c3ccc(F)cc3)nc3ccccc23)cc1`, the growth with RPMI-8226 leukemia was 44.9%; in the assay with OVCAR-8 ovarian it was 82.2%; in the assay on OVCAR-5 ovarian, 107%; in the assay on OVCAR-4 ovarian, -31.5% (active); in the assay on SK-OV-3 ovarian, 90.9%; in the assay with IGROV1 ovarian it was 90.9%. In addition, the growth in the assay with OVCAR-3 ovarian was 16.8%; with HS 578T breast, 82.8%; in the assay with NCI/ADR-RES ovarian, 88%; in the assay with T-47D breast it was 67.7%.
Turning to `C=C(C)[C@@H]1CC[C@]2(C(=O)O)CC[C@]3(C)[C@H](CC[C@@H]4[C@@]5(C)C[C@@H](CC#Cc6ccccc6C)C(=O)C(C)(C)[C@@H]5CC[C@]43C)[C@@H]12`, the growth with RPMI-8226 leukemia was 14.6%; with OVCAR-8 ovarian it was 24.3%; in the assay on OVCAR-5 ovarian, 61%; with OVCAR-4 ovarian, 31.4%; in the assay with SK-OV-3 ovarian it was 34.2%; in the assay with IGROV1 ovarian, 62%. For the same molecule, the growth in the assay on OVCAR-3 ovarian was 18.3%; in the assay on HS 578T breast, 45%; with NCI/ADR-RES ovarian it was 48%; with T-47D breast, 20.7%.
Take `CCCn1cc(/C=N\N=C2\C(=O)Nc3ccc(C)cc32)c2ccccc21`: the growth in the assay on RPMI-8226 leukemia was -24.9% (active); in the assay with OVCAR-8 ovarian, 47.5%; in the assay on OVCAR-5 ovarian it was 84.6%; with OVCAR-4 ovarian, 41.8%; in the assay with SK-OV-3 ovarian it was 88.4%; with IGROV1 ovarian it was 39.4%. Besides, the growth was 2.1% (active) in the assay on OVCAR-3 ovarian, 74% with HS 578T breast, 76.3% in the assay on NCI/ADR-RES ovarian and 39.6% with T-47D breast.
Consider `CCCNc1nc(C)[nH]c(=O)c1S`, for which the growth in the assay with RPMI-8226 leukemia was 87.4%; in the assay with OVCAR-8 ovarian, 105%; in the assay on OVCAR-5 ovarian, 113%; with OVCAR-4 ovarian, 105%; with SK-OV-3 ovarian it was 134%; with IGROV1 ovarian, 102%. Further, the growth was 106% in the assay with OVCAR-3 ovarian, 137% in the assay on HS 578T breast, 109% with NCI/ADR-RES ovarian and 98.6% in the assay with T-47D breast.
Take `C/C(=N\NC(=O)c1ccncc1)c1ccc(N)cc1`: the growth is 97.5% in the assay with RPMI-8226 leukemia; 101% in the assay with OVCAR-8 ovarian; 107% in the assay on OVCAR-5 ovarian; 94.4% in the assay on OVCAR-4 ovarian; 101% in the assay with SK-OV-3 ovarian; 97.4% in the assay with IGROV1 ovarian. Further, the growth is 105% with OVCAR-3 ovarian, 96.8% in the assay on HS 578T breast, 111% with NCI/ADR-RES ovarian and 83.8% in the assay on T-47D breast.

For the origin of these results see PubChem BioAssay (NCI).
